# Out of some 5,500 compounds screened, about 2,000 (36%) were called active. Roughly 18% stayed inconclusive and do not appear here. The list shows a part of the results. Values without a mark were called inactive. Rule as the data show it: active = normalized growth mostly below about 0.91 (no sharp cut-off); inconclusive = no clear call, values can overlap the other calls; inactive = mostly above about 0.92.
# Assay: chemical genetic growth profiling, strain panel (AID 1159580);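 also: tested at 20 µM; growth read once vehicle control cultures reached saturation at 30 °C; 1 = growth at the plate median or of vehicle wells; lower values mean less growth of the strain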
# Details: growth OD
smiles,measurement,setting,value
C=C1C(C)C2C(Cc3ccccc3)NC(=O)C23OC(=O)/C=C/C(=O)CCCC(C)C/C=C/C3C1O (stereo unspecified),normalized growth,"S. cerevisiae deletion strains, locus YAL013W, strain DEP1, stronger effect = lower value",0.981
same,normalized growth,"S. cerevisiae deletion strains, locus YBR021W, strain FUR4, stronger effect = lower value",0.956
same,normalized growth,"S. cerevisiae deletion strains, locus YBR229C, strain ROT2, stronger effect = lower value",1.01
same,normalized growth,"S. cerevisiae deletion strains, locus YCL029C, strain bik1, stronger effect = lower value",1.01
same,normalized growth,"S. cerevisiae deletion strains, locus YDL035C, strain GPR1, stronger effect = lower value",0.952
same,normalized growth,"S. cerevisiae deletion strains, locus YDL074C, strain BRE1, stronger effect = lower value",0.987
same,normalized growth,"S. cerevisiae deletion strains, locus YDL101C, strain DUN1, stronger effect = lower value",1.01
same,normalized growth,"S. cerevisiae deletion strains, locus YDL134C, strain PPH21, stronger effect = lower value",0.984
same,normalized growth,"S. cerevisiae deletion strains, locus YDL185W, strain tfp1, stronger effect = lower value",1.02
same,normalized growth,"S. cerevisiae deletion strains, locus YDL192W, strain arf1, stronger effect = lower value",0.994
same,normalized growth,"S. cerevisiae deletion strains, locus YDR101C, strain arx1, stronger effect = lower value",1
same,normalized growth,"S. cerevisiae deletion strains, locus YDR150W, strain NUM1, stronger effect = lower value",0.985
same,normalized growth,"S. cerevisiae deletion strains, locus YDR162C, strain NBP2, stronger effect = lower value",0.912
same,normalized growth,"S. cerevisiae deletion strains, locus YDR318W, strain mcm21, stronger effect = lower value",0.958
same,normalized growth,"S. cerevisiae deletion strains, locus YDR388W, stronger effect = lower value",0.908 (active)
same,normalized growth,"S. cerevisiae deletion strains, locus YDR502C, strain sam2, stronger effect = lower value",0.998
same,normalized growth,"S. cerevisiae deletion strains, locus YEL061C, strain CIN8, stronger effect = lower value",1.01
same,normalized growth,"S. cerevisiae deletion strains, locus YER110C, stronger effect = lower value",1.01
same,normalized growth,"S. cerevisiae deletion strains, locus YER155C, strain BEM2, stronger effect = lower value",0.995
same,normalized growth,"S. cerevisiae deletion strains, locus YER167W, strain BCK2, stronger effect = lower value",0.974
same,normalized growth,"S. cerevisiae deletion strains, locus YGL078C, strain dbp3, stronger effect = lower value",0.99
same,normalized growth,"S. cerevisiae deletion strains, locus YGL086W, strain mad1, stronger effect = lower value",0.998
same,normalized growth,"S. cerevisiae deletion strains, locus YGL248W, strain PDE1, stronger effect = lower value",0.973
same,normalized growth,"S. cerevisiae deletion strains, locus YGR078C, strain PAC10, stronger effect = lower value",0.864
same,normalized growth,"S. cerevisiae deletion strains, locus YGR135W, strain pre9, stronger effect = lower value",0.99
same,normalized growth,"S. cerevisiae deletion strains, locus YGR229C, strain SMI1, stronger effect = lower value",0.609 (active)
same,normalized growth,"S. cerevisiae deletion strains, locus YGR252W, strain gcn5, stronger effect = lower value",0.966
same,normalized growth,"S. cerevisiae deletion strains, locus YHR030C, strain SLT2, stronger effect = lower value",0.652 (active)
same,normalized growth,"S. cerevisiae deletion strains, locus YHR079C, strain IRE1 (second series), stronger effect = lower value",1.01
same,normalized growth,"S. cerevisiae deletion strains, locus YHR094C, strain hxt1, stronger effect = lower value",1
same,normalized growth,"S. cerevisiae deletion strains, locus YHR129C, strain ARP1, stronger effect = lower value",0.972
same,normalized growth,"S. cerevisiae deletion strains, locus YHR200W, strain rpn10, stronger effect = lower value",1.01
same,normalized growth,"S. cerevisiae deletion strains, locus YIL066C, strain RNR3, stronger effect = lower value",0.988
same,normalized growth,"S. cerevisiae deletion strains, locus YIL073C, strain SPO22, stronger effect = lower value",0.815
same,normalized growth,"S. cerevisiae deletion strains, locus YIL125W, strain kgd1, stronger effect = lower value",0.99
same,normalized growth,"S. cerevisiae deletion strains, locus YIR030C, strain dcg1, stronger effect = lower value",1.01
same,normalized growth,"S. cerevisiae deletion strains, locus YJL095W, strain BCK1, stronger effect = lower value",1.01
same,normalized growth,"S. cerevisiae deletion strains, locus YJL134W, strain LCB3, stronger effect = lower value",1
same,normalized growth,"S. cerevisiae deletion strains, locus YJL168C, strain set2, stronger effect = lower value",1.01
same,normalized growth,"S. cerevisiae deletion strains, locus YJL187C, strain SWE1 (second series), stronger effect = lower value",1.01
same,normalized growth,"S. cerevisiae deletion strains, locus YJR043C, strain POL32, stronger effect = lower value",0.975
same,normalized growth,"S. cerevisiae deletion strains, locus YJR075W, strain HOC1, stronger effect = lower value",1.03
same,normalized growth,"S. cerevisiae deletion strains, locus YKL009W, strain mrt4, stronger effect = lower value",1.02
same,normalized growth,"S. cerevisiae deletion strains, locus YKL068W, stronger effect = lower value",0.993
same,normalized growth,"S. cerevisiae deletion strains, locus YKL085W, strain MDH1 (second series), stronger effect = lower value",0.977
same,normalized growth,"S. cerevisiae deletion strains, locus YKL085W, strain MDH1, stronger effect = lower value",0.977
same,normalized growth,"S. cerevisiae deletion strains, locus YKL190W, strain CNB1, stronger effect = lower value",1
same,normalized growth,"S. cerevisiae deletion strains, locus YKR001C, strain vps1, stronger effect = lower value",0.935
same,normalized growth,"S. cerevisiae deletion strains, locus YLR039C, strain RIC1, stronger effect = lower value",0.893
same,normalized growth,"S. cerevisiae deletion strains, locus YLR058C, strain SHM2, stronger effect = lower value",1.01
same,normalized growth,"S. cerevisiae deletion strains, locus YLR102C, strain apc9, stronger effect = lower value",1.01
same,normalized growth,"S. cerevisiae deletion strains, locus YLR262C, strain YPT6, stronger effect = lower value",0.597 (active)
same,normalized growth,"S. cerevisiae deletion strains, locus YLR268W, strain sec22, stronger effect = lower value",1.03
same,normalized growth,"S. cerevisiae deletion strains, locus YLR330W, strain CHS5, stronger effect = lower value",0.988
same,normalized growth,"S. cerevisiae deletion strains, locus YLR342W, strain FKS1 (second series), stronger effect = lower value",0.805
same,normalized growth,"S. cerevisiae deletion strains, locus YLR371W, strain rom2, stronger effect = lower value",1.02
same,normalized growth,"S. cerevisiae deletion strains, locus YLR418C, strain cdc73, stronger effect = lower value",0.94
same,normalized growth,"S. cerevisiae deletion strains, locus YML016C, strain PPZ1, stronger effect = lower value",1
same,normalized growth,"S. cerevisiae deletion strains, locus YML032C, strain rad52, stronger effect = lower value",1.01
same,normalized growth,"S. cerevisiae deletion strains, locus YML124C, strain tub3, stronger effect = lower value",1.01
same,normalized growth,"S. cerevisiae deletion strains, locus YMR078C, strain ctf18, stronger effect = lower value",1.01
same,normalized growth,"S. cerevisiae deletion strains, locus YMR223W, strain ubp8, stronger effect = lower value",0.986
same,normalized growth,"S. cerevisiae deletion strains, locus YMR263W, strain SAP30, stronger effect = lower value",1
same,normalized growth,"S. cerevisiae deletion strains, locus YMR307W, strain GAS1, stronger effect = lower value",0.586 (active)
same,normalized growth,"S. cerevisiae deletion strains, locus YNL067W, strain RPL9B, stronger effect = lower value",0.975
same,normalized growth,"S. cerevisiae deletion strains, locus YNL128W, strain TEP1, stronger effect = lower value",0.973
same,normalized growth,"S. cerevisiae deletion strains, locus YNL153C, strain GIM3, stronger effect = lower value",0.989
same,normalized growth,"S. cerevisiae deletion strains, locus YNL233W, strain BNI4, stronger effect = lower value",1.02
same,normalized growth,"S. cerevisiae deletion strains, locus YNL250W, strain rad50, stronger effect = lower value",1.01
same,normalized growth,"S. cerevisiae deletion strains, locus YNL271C, strain bni1, stronger effect = lower value",0.96
same,normalized growth,"S. cerevisiae deletion strains, locus YNL298W, strain CLA4, stronger effect = lower value",0.896 (active)
same,normalized growth,"S. cerevisiae deletion strains, locus YNL307C, strain MCK1, stronger effect = lower value",0.841 (active)
same,normalized growth,"S. cerevisiae deletion strains, locus YNL322C, strain KRE1, stronger effect = lower value",1.01
same,normalized growth,"S. cerevisiae deletion strains, locus YNR052C, strain pop2, stronger effect = lower value",1.01
same,normalized growth,"S. cerevisiae deletion strains, locus YOL006C, strain TOP1, stronger effect = lower value",0.79
same,normalized growth,"S. cerevisiae deletion strains, locus YOL012C, strain htz1",0.448
same,normalized growth,"S. cerevisiae deletion strains, locus YOL147C, strain pex11, stronger effect = lower value",1
same,normalized growth,"S. cerevisiae deletion strains, locus YOR061W, strain CKA2, stronger effect = lower value",0.996
same,normalized growth,"S. cerevisiae deletion strains, locus YOR069W, strain VPS5, stronger effect = lower value",1
same,normalized growth,"S. cerevisiae deletion strains, locus YOR136W, strain idh2, stronger effect = lower value",0.991
same,normalized growth,"S. cerevisiae deletion strains, locus YOR144C, strain elg1, stronger effect = lower value",1
same,normalized growth,"S. cerevisiae deletion strains, locus YOR184W, strain ser1, stronger effect = lower value",0.992
same,normalized growth,"S. cerevisiae deletion strains, locus YOR316C, strain cot1, stronger effect = lower value",1.01
same,normalized growth,"S. cerevisiae deletion strains, locus YPL055C, strain LGE1, stronger effect = lower value",0.97
same,normalized growth,"S. cerevisiae deletion strains, locus YPL241C, strain CIN2, stronger effect = lower value",1
same,normalized growth,"S. cerevisiae deletion strains, locus YPR119W, strain clb2, stronger effect = lower value",1
same,normalized growth,"S. cerevisiae deletion strains, locus YPR141C, strain kar3, stronger effect = lower value",1.01
same,normalized growth,"S. cerevisiae deletion strains, locus YPR163C, strain tif3, stronger effect = lower value",0.884 (active)
same,normalized growth,"S. cerevisiae deletion strains, locus YPR167C, strain met16, stronger effect = lower value",1.01
same,normalized growth,"S. cerevisiae deletion strains, strain wtn01, stronger effect = lower value",0.983
same,normalized growth,"S. cerevisiae strains, strain wild type, stronger effect = lower value",0.966
